PMC7862700, “An all-to-all approach to the identification of sequence-specific readers for epigenetic DNA modifications on cytosine”

Columns and labels:
Test in all cases: DAPPL (digital affinity profiling via proximity ligation, sequencing); 10 mM Tris-HCl pH 7.5, 50 mM NaCl, 1 mM DTT, 4% glycerol, room temperature, 30 min; GST-TFs on glutathione beads, 16-mer random dsDNA library, 0.1% formaldehyde crosslink after washing; high values mean tight binding
FLI1 = target: T1, FLI1 (Homo sapiens, UniProt Q01543 1-452); conditions: protein: recombinant; tags: N-terminal GST; dsDNA, one strand shown
T1 sequence: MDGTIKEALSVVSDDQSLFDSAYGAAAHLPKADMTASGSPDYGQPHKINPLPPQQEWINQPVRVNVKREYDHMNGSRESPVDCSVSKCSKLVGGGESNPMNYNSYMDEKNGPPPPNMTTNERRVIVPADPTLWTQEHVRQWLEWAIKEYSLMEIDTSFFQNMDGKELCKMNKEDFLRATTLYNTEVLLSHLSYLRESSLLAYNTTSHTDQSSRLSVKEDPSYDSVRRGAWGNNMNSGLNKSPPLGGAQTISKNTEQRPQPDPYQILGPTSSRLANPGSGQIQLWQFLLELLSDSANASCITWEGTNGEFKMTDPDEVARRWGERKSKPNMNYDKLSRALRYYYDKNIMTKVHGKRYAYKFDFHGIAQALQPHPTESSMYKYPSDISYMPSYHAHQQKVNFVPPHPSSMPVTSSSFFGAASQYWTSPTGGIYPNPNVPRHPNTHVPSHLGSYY
Summary of the method: (§1)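 After expression in yeast as GST fusions, human transcription factors were bound to glutathione beads, DNA-barcoded and mixed with a tag-only sample. The pools were incubated with 200 nmole of a 16-mer random double-stranded DNA library in Tris/NaCl/DTT/glycerol buffer (30 min, room temperature), washed and crosslinked with 0.1% formaldehyde. Proximity ligation with BsaI/T4 ligase ran for 1 h at 37 °C, before PCR amplification and sequencing on an Illumina NextSeq500. Binding signal is a hexamer's read frequency for a factor divided by its frequency for the tag-only sample.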

ELK1 = target: T2, ELK1 (Homo sapiens, UniProt P19419 1-428); conditions: protein: recombinant; tags: N-terminal GST; dsDNA, one strand shown
T2 sequence: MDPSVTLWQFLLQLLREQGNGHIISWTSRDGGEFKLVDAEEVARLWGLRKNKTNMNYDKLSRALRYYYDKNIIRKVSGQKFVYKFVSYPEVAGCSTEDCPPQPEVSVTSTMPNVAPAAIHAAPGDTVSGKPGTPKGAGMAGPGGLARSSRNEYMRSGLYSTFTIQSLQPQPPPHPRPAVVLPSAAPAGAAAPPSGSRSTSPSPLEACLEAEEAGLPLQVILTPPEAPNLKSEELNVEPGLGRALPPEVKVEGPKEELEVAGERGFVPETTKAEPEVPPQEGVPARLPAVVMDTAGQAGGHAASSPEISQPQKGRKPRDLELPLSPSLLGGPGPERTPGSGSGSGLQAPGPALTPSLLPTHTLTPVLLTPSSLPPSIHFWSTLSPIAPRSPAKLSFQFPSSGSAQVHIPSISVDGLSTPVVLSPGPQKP
Summary of the method: as §1

GABPA = target: T3, GABPA (Homo sapiens, UniProt Q06546 1-454); conditions: protein: recombinant; tags: N-terminal GST; dsDNA, one strand shown
T3 sequence: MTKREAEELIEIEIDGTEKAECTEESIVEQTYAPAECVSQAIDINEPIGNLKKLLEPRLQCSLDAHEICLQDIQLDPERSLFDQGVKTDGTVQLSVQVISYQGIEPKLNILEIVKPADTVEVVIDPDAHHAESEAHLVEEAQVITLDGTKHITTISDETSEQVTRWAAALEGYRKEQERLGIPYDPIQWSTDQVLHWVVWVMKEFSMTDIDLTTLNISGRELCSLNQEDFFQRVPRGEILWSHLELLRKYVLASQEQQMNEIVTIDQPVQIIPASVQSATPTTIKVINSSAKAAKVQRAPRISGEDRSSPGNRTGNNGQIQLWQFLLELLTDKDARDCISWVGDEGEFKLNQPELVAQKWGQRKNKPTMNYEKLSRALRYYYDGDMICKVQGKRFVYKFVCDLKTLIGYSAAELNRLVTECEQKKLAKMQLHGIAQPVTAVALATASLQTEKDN
Summary of the method: as §1

ERG = target: T4, ERG (Homo sapiens, UniProt P11308 1-479); conditions: protein: recombinant; tags: N-terminal GST; dsDNA, one strand shown
T4 sequence: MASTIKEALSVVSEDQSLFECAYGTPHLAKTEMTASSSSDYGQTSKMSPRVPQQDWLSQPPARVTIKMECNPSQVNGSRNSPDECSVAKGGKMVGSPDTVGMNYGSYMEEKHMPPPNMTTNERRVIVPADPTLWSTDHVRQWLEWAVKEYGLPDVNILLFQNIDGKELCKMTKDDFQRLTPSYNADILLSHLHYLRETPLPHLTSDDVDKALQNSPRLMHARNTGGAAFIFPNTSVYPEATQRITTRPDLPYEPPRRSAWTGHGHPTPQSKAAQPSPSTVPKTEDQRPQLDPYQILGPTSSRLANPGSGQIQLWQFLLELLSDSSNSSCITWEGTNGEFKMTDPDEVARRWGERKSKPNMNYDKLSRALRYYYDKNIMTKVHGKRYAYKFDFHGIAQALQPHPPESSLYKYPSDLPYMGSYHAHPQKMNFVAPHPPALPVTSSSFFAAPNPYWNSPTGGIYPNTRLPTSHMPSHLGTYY
Summary of the method: as §1

ELF1 = ELF1 (Homo sapiens, UniProt P32519 1-619); conditions: protein: recombinant; tags: N-terminal GST; dsDNA, one strand shown
ELF1, sequence (P32519 whole entry): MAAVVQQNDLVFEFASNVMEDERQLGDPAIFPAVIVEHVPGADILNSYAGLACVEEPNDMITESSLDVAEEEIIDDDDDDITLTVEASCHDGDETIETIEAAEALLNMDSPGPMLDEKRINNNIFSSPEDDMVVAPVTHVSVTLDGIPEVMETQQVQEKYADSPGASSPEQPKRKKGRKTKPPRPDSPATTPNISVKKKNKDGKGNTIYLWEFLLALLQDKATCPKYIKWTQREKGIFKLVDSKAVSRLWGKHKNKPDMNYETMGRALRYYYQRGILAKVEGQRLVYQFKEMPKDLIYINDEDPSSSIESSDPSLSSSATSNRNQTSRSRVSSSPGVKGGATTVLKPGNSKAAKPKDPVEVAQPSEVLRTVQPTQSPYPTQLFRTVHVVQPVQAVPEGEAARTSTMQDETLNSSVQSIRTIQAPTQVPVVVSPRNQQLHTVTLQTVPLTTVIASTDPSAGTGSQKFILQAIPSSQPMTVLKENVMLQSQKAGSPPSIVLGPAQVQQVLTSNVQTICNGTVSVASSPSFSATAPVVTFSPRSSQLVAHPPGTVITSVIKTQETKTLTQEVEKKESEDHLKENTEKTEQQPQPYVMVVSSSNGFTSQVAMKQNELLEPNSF
Summary of the method: as §1

EHF = target: T5, EHF (Homo sapiens, UniProt Q9NZC4 1-300); conditions: protein: recombinant; tags: N-terminal GST; dsDNA, one strand shown
T5 sequence: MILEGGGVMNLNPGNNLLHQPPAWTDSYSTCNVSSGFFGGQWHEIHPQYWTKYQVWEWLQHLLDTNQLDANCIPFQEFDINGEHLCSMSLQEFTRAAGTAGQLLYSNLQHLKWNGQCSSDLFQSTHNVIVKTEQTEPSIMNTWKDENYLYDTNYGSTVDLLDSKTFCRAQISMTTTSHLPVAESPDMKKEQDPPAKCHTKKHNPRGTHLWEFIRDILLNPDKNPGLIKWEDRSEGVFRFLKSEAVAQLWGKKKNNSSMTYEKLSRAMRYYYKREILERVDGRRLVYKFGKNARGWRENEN
Summary of the method: as §1

SPI1 = SPI1 (Homo sapiens, UniProt P17947 1-270); conditions: protein: recombinant; tags: N-terminal GST; dsDNA, one strand shown
Summary of the method: as §1

SPIB = SPIB (Homo sapiens, UniProt Q01892 1-262); conditions: protein: recombinant; tags: N-terminal GST; dsDNA, one strand shown
SPIB, sequence (Q01892 whole entry): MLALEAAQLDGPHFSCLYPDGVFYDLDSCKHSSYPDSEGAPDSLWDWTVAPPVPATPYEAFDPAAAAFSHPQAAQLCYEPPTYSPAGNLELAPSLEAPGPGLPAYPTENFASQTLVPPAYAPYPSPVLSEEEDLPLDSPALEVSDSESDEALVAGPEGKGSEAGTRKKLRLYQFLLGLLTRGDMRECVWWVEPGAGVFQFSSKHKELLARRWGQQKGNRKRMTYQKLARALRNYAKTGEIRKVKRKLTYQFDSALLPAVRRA
Summary of the method: as §1

ELK3 = target: T6, ELK3 (Homo sapiens, UniProt P41970 1-407); conditions: protein: recombinant; tags: N-terminal GST; dsDNA, one strand shown
T6 sequence: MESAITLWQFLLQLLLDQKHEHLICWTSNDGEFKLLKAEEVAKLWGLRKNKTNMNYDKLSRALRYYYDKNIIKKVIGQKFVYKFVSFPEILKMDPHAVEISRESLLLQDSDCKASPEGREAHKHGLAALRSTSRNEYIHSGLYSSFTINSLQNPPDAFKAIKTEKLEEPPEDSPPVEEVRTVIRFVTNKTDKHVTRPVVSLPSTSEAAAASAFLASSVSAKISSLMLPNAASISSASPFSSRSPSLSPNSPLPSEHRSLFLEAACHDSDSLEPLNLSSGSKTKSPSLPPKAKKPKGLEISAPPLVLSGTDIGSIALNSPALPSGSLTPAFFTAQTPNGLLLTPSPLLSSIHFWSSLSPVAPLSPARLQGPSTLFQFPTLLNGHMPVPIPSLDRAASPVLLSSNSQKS
Summary of the method: as §1

FEV = target: T7, FEV (Homo sapiens, UniProt Q99581 1-238); conditions: protein: recombinant; tags: N-terminal GST; dsDNA, one strand shown
T7 sequence: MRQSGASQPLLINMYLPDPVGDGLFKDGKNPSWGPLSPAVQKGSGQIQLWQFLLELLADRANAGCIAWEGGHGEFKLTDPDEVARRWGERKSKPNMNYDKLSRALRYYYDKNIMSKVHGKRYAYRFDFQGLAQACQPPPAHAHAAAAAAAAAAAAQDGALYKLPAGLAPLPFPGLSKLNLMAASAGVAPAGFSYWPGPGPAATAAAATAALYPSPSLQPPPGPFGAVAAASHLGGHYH
Summary of the method: as §1

ETV5 = ETV5 (Homo sapiens, UniProt P41161 1-510); conditions: protein: recombinant; tags: N-terminal GST; dsDNA, one strand shown
ETV5, sequence (P41161 whole entry): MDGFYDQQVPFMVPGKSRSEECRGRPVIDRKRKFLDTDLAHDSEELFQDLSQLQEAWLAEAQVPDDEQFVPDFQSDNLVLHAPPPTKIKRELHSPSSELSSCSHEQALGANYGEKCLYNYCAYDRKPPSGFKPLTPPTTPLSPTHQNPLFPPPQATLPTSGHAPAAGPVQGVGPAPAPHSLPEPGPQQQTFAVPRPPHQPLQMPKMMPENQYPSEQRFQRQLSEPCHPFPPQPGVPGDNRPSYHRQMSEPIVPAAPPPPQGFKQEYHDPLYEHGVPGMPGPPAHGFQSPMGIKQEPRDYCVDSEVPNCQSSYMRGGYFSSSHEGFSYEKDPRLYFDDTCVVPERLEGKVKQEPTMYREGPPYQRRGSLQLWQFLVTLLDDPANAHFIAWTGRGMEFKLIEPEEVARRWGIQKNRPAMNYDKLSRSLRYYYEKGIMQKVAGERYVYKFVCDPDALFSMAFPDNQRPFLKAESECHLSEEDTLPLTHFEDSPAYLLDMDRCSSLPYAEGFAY
Summary of the method: as §1

HSF1 = HSF1 (Homo sapiens, UniProt Q00613 1-529); conditions: protein: recombinant; tags: N-terminal GST; chain copies: 3; dsDNA, one strand shown
HSF1, sequence (Q00613 whole entry): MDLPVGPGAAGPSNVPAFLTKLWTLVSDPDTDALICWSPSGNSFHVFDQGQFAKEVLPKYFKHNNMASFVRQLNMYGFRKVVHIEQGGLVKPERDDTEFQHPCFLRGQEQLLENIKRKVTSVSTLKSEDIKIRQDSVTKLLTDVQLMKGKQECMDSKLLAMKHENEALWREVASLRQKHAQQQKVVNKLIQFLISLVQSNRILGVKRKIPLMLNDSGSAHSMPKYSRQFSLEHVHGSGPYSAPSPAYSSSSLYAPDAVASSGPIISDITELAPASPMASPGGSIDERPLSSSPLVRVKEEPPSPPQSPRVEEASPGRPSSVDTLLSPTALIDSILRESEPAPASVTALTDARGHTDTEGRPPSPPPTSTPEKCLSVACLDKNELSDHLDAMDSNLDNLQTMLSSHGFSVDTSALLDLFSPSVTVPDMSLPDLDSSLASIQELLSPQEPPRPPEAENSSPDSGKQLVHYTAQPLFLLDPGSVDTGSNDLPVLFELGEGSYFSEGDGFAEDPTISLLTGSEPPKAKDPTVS
Summary of the method: as §1

SPIC = target: T8, SPIC (Homo sapiens, UniProt Q8N5J4 1-248); conditions: protein: recombinant; tags: N-terminal GST; dsDNA, one strand shown
T8 sequence: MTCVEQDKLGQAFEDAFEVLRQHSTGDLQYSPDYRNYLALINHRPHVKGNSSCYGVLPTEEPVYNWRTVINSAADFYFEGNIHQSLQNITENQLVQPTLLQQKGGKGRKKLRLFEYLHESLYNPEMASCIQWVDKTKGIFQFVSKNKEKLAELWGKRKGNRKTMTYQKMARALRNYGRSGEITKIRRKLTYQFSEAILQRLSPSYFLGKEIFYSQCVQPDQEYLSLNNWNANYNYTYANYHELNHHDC
Summary of the method: as §1

ELF4 = ELF4 (Homo sapiens, UniProt Q99607 1-663); conditions: protein: recombinant; tags: N-terminal GST; dsDNA, one strand shown
ELF4, sequence (Q99607 whole entry): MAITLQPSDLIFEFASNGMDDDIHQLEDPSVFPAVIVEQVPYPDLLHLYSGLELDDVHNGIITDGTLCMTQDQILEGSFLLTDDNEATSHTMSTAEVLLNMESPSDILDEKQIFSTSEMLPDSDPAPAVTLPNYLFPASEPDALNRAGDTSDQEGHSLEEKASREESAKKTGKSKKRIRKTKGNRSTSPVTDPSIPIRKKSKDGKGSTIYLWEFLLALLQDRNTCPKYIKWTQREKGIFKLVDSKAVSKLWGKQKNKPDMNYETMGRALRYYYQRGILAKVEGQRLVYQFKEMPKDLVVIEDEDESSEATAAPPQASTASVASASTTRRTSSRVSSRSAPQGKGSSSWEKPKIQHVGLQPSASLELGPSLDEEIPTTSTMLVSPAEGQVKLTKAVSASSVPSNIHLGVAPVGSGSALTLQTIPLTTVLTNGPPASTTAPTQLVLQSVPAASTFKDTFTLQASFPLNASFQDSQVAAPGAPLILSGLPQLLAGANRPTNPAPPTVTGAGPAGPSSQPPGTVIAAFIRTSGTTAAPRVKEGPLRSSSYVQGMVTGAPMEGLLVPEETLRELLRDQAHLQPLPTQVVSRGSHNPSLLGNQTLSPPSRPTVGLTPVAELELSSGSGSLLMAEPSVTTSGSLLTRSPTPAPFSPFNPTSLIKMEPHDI
Summary of the method: as §1

ELK4 = target: T9, ELK4 (Homo sapiens, UniProt P28324-2 1-405); conditions: protein: recombinant; tags: N-terminal GST; dsDNA, one strand shown
T9 sequence: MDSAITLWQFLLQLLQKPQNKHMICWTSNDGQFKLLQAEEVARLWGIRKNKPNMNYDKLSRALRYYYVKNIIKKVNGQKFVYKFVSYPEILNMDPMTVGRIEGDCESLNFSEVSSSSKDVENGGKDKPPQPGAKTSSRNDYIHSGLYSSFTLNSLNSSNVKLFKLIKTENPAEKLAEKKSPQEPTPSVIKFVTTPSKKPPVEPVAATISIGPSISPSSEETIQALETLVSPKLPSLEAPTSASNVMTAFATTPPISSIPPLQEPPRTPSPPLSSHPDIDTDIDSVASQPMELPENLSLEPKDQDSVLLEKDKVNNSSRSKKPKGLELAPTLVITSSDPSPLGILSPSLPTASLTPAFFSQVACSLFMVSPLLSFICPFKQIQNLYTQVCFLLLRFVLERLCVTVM
Summary of the method: as §1

ETV2 = target: T10, ETV2 (Homo sapiens, UniProt O00321 1-342); conditions: protein: recombinant; tags: N-terminal GST; dsDNA, one strand shown
T10 sequence: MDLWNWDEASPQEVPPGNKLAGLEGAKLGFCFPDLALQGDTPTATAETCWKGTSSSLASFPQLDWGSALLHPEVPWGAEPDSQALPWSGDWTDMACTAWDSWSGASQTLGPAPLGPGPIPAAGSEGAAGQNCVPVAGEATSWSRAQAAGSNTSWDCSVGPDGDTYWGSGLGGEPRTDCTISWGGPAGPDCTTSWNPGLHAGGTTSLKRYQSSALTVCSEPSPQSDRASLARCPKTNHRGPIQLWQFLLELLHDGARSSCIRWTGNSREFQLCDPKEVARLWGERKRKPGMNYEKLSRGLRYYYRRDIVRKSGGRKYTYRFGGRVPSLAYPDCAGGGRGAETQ
Summary of the method: as §1

ELF3 = target: T11, ELF3 (Homo sapiens, UniProt P78545 1-371); conditions: protein: recombinant; tags: N-terminal GST; dsDNA, one strand shown
T11 sequence: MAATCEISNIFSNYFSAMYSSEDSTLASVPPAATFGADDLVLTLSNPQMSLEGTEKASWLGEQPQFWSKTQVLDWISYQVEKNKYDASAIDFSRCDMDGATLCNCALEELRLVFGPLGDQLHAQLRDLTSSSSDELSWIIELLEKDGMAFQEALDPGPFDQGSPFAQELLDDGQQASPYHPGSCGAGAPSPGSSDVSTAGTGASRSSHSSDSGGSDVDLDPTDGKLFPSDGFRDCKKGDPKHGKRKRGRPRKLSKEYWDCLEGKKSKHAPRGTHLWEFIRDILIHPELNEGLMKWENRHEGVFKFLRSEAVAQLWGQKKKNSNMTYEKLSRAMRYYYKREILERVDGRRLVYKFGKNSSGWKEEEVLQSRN
Summary of the method: as §1

CRX = CRX (Homo sapiens, UniProt O43186 1-299); conditions: protein: recombinant; tags: N-terminal GST; dsDNA, one strand shown
CRX, sequence (O43186 whole entry): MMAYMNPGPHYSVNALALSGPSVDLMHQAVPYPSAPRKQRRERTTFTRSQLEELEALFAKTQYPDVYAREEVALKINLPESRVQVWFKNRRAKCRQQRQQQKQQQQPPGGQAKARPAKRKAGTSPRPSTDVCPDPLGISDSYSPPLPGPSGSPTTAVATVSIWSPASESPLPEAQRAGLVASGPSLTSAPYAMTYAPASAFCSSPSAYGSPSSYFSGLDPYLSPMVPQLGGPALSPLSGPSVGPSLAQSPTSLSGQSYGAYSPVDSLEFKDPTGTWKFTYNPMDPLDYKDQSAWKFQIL
Summary of the method: as §1

ETV1 = ETV1 (Homo sapiens, UniProt P50549 1-477); conditions: protein: recombinant; tags: N-terminal GST; dsDNA, one strand shown
ETV1, sequence (P50549 whole entry): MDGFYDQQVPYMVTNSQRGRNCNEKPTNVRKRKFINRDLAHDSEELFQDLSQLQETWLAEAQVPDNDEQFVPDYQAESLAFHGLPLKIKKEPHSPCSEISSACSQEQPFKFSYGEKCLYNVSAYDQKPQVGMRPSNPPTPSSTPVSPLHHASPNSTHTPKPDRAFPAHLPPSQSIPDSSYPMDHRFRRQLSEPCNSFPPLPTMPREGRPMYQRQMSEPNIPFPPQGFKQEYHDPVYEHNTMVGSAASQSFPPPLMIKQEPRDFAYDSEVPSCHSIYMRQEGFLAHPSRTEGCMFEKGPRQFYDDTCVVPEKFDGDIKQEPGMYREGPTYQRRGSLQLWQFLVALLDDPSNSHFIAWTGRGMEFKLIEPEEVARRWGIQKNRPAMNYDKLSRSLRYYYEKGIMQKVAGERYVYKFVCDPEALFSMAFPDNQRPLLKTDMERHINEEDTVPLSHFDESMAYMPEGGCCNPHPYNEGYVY
Summary of the method: as §1

For TCATCA, the binding signal (FLI1) was 1.18 fold enrichment (6-mer frequency, TF over GST control), the binding signal (ELK1) was 1.16 fold enrichment (6-mer frequency, TF over GST control) and the binding signal (GABPA) was 1.17 fold enrichment (6-mer frequency, TF over GST control). The binding signal (ERG) was 1.13 fold enrichment (6-mer frequency, TF over GST control), the binding signal (ELF1) was 1.14 fold enrichment (6-mer frequency, TF over GST control) and the binding signal (EHF) was 1.09 fold enrichment (6-mer frequency, TF over GST control). For the same sequence, the binding signal (SPI1) was 1.1 fold enrichment (6-mer frequency, TF over GST control), the binding signal (SPIB) was 1.14 fold enrichment (6-mer frequency, TF over GST control) and the binding signal (ELK3) was 1.18 fold enrichment (6-mer frequency, TF over GST control). The binding signal (FEV) was 1.12 fold enrichment (6-mer frequency, TF over GST control), the binding signal (ETV5) was 1.09 fold enrichment (6-mer frequency, TF over GST control) and the binding signal (HSF1) was 1.06 fold enrichment (6-mer frequency, TF over GST control). For the same sequence, the binding signal (SPIC) was 1.16 fold enrichment (6-mer frequency, TF over GST control), the binding signal (ELF4) was 1.18 fold enrichment (6-mer frequency, TF over GST control) and the binding signal (ELK4) was 1.26 fold enrichment (6-mer frequency, TF over GST control). The binding signal (ETV2) was 1.07 fold enrichment (6-mer frequency, TF over GST control), the binding signal (ELF3) was 1.07 fold enrichment (6-mer frequency, TF over GST control) and the binding signal (CRX) was 1.07 fold enrichment (6-mer frequency, TF over GST control). For the same sequence, the binding signal (ETV1) was 1.06 fold enrichment (6-mer frequency, TF over GST control).
